Data reported in PubChem BioAssay (Tox21).
Inconclusive results are not listed. Calls of active or inactive are those of the source. Calls follow the shape of the full dose curve.

Experiment: qHTS assay to identify small molecule agonists of the NFkB signaling pathway - cell viability counter screen (AID 1159515); also: nearly all actives have a fitted effect of over 55% in size
Details: NFkB-bla ME-180 viability, CellTiter-Glo luminescence, 5 h; series mostly up to 61 µM
From the text: National Center for Advancing Translational Sciences [NCATS]
NIH Chemical Genomics Center [NCGC]
U.S. Environmental Protection Agency [EPA]
National Institutes of Environmental Health Sciences [NIEHS]
National Toxicology Program [NTP]
U.S. Food and Drug Administration [FDA]
Transcription factors and their stimulated target gene expression play pivotal roles across many cellular processes including responses to environmental stimuli. Proper regulation of associated pathways is critical to maintain cell health and function. Constitutive activation of transcription factor pathways has been implicated in tumors as it may block cellular functions such as apoptosis and lead to invasion and metastasis. One important transcription factor that stimulates gene expression in response to cytokines, UV radiation, and other stimuli is nuclear factor-kappa B (NFkB). To measure activation of the NFkB pathway, the CellSensor NFkB-bla ME-180 cell line (Life Technologies, Carlsbad, CA) that stably expresses beta-lactamase reporter gene under the regulation of a NF-kB response element was used. This assay allows measurement of the NFkB pathway activity induced by compounds in a ME-180 cell line. This system quantitates NF-kB activity using a FRET-based assay system where beta-lactamase expression disrupts FRET, allowing for fluorescent measurement of activity. This cell line has been used to screen the Tox21 10K compound library and to identify compounds that induce the NFkB pathway activity. The cytotoxicity of the Tox21 compound library against the NFkB-bla ME-180 cell line was tested in parallel by measuring cell viability using the CellTiter-Glo assay in the same wells.
Tox21 Assay Protocol Summary:
NFkB-bla ME-180 cells were dispensed at 2,000 cells/6 uL of assay medium per well into black wall/clear-bottom 1536-well plates using a Multidrop Combi (ThermoFisher Scientific, Waltham, MA) dispenser. After the assay plates were incubated at 37 C and 5% CO2 for an overnight, 23 nL of compounds dissolved in DMSO, positive controls or DMSO only was transferred to the assay plate by a Pintool station (Kalypsys, San Diego, CA). The assay plates were incubated at 37 C and 5% CO2 for 5 hr. One uL of LiveBLAzer B/G FRET substrate (Life Technologies) was added using a Flying Reagent Dispenser (Aurora Discovery, San Diego, CA) and the plates were incubated at room temperature for 1.5 hr. Fluorescence intensity (405 nm excitation, 460 nm and 530 nm emissions) was measured using an Envision plate reader (PerkinElmer, Shelton, CT). For cytotoxicity, 3 ul/well of CellTiter-Glo reagent was added into the assay plates using an FRD. After 30 min incubation at room temperature, the luminescence intensity was measured using a ViewLux plate reader (PerkinElmer).

| SMILES | outcome |
| --- | --- |
| CN(C)CCN(C)CCN(C)C | inactive |
| CC(=O)Nc1ccc(OCC(O)CNC(C)C)cc1 (stereo not given) | inactive |
| O=S(=O)(O)c1cccc2c(S(=O)(=O)O)cccc12 | inactive |
| CCOC(=O)COc1cc(-n2ncc(C(F)(F)F)c(C)c2=O)c(F)cc1Cl | inactive |
| NC(CCC(=O)O)C(=O)O (stereo not given) | inactive |
| CCOC(=O)c1ccccc1 | inactive |
| CC1CCC(CO)CC1 (stereo not given) | inactive |
| CCO[Si](OCC)(OCC)c1ccccc1 | inactive |
| CN1[C@@H]2CC[C@H]1CC(OC(=O)C(O)c1ccccc1)C2 (stereo not given in full) | inactive |
| Cc1ccc(C(=O)c2ccc(CC(=O)O)n2C)cc1 | inactive |
| CCCCCCCCN1CCCC1=O | inactive |
| CC(=O)N1C[C@H](O)C[C@H]1C(=O)O | inactive |
| COCCOCC(OC)OC | inactive |
| CO[C@@]1(NC(=O)C(C(=O)O)c2ccc(O)cc2)C(=O)N2C(C(=O)O)=C(CSc3nnnn3C)CO[C@@H]21 (stereo not given in full) | inactive |
| CCCCOCCOC(=O)CCCCCCCCC(=O)OCCOCCCC | inactive |
| CC(C)C[C@@H](N)C(=O)O | inactive |
| COCCOC[C@H](CC1(C(=O)NC2CCC(C(=O)O)CC2)CCCC1)C(=O)Oc1ccc2c(c1)CCC2 (stereo not given in full) | inactive |
| CC(=O)NC(=O)c1ccccc1O | inactive |
| CC(C)C(=O)OC(=O)C(C)C | inactive |
| CNC(=O)Nc1ccc(Cl)c(Cl)c1 | inactive |

| SMILES | outcome |
| --- | --- |
| CCN(CC#N)c1cccc(C)c1 | inactive |
| CC(=O)c1ccccc1[N+](=O)[O-] | inactive |
| CC(C)(N)C#N | inactive |
| CC(=O)c1cnccn1 | inactive |
| CC(=O)N[C@H]1[C@H]([C@H](O)[C@H](O)CO)OC(C(=O)O)=C[C@@H]1N=C(N)N | inactive |
| CC/C=C\CCOC(C)OCC (stereo not given) | inactive |
| CO[C@@]1(NC(=O)CSC[C@@H](N)C(=O)O)C(=O)N2C(C(=O)O)=C(CSc3nnnn3C)CS[C@@H]21 | inactive |
| C=CCCC(=O)O | inactive |
| CCOc1ccccc1OCC | inactive |
| CCCCOC(=O)CCC(C)=O | inactive |
| C=CN1CCCCCC1=O | inactive |
| COC(=O)C1=C(C)NC(C)=C(C(=O)OC(C)C)C1c1cccc2nonc12 (stereo not given) | inactive |
| C=COCC1CCC(COC=C)CC1 (stereo not given) | inactive |
| Cc1ncc(COP(=O)(O)O)c(C=O)c1O | inactive |
| CCOC(=O)OC(C)OC1=C(C(=O)Nc2ccccn2)N(C)S(=O)(=O)c2ccccc21 (stereo not given) | inactive |
| OCCCCCO | inactive |
| C[C@@H]1CCC[C@H](C)N1 | inactive |
| CC(C)C1CCC(O)CC1 (stereo not given) | inactive |
| Nc1c2c(nc3c1CCC3)CCCC2 | inactive |
| Cc1nc2ccc(CN(C)c3ccc(C(=O)N[C@@H](CCC(=O)O)C(=O)O)s3)cc2c(=O)[nH]1 | inactive |
